Screening data: PubChem BioAssay, National Center for Advancing Translational Sciences (NCATS)
AMA1 RON2 block – AMA1-RON2 (P. falciparum) interaction inhibition | AlphaScreen AMA1-biotinylated RON2 peptide binding | Potency, µM (top dose mostly 58.2 µM), actives largely listed as inhibitors | actives 0.2% (n = 360,000); also: nearly all actives have a fitted effect of over 45% in size
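AMA1 (3D7) with his tag at 25 nM final met compounds first, then biotinylated RON2 peptide at 25 nM; detection used donor plus acceptor beads, 10 µg/mL apiece, read by AlphaScreen after 30 min at room temperature.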
NS1 function inh – inhibitors of influenza NS1 protein function; Potency, µM (highest dose often 46.1 µM); actives 0.4% (n = 270,000); calls by dose curve; also: actives are rising curves; nearly all actives have a fitted effect of over 50% in size
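OD600 was taken as the measure of yeast growth restored by compound in an NS1-expressing S. cerevisiae strain. Cells had been washed out of glucose medium and diluted 1:100 into galactose -URA medium, pH 6.0.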
SARS PLpro yeast – SARS-CoV PLP inhibition in yeast. AID 485353. Potency, µM (top dose mostly 32.9 µM), hits mostly activators. S. cerevisiae expressing SARS-CoV PLpro, growth rescue. actives 0.19% (n = 330,000); calls by dose curve; also: nearly all actives have a fitted effect of over 55% in size
Pf growth 96h – inhibits malaria parasite growth, 96 h; P. falciparum luciferase reporter growth, 96 h; actives 6.9% (n = 320,000); Potency, µM (doses to about 28.7 µM), actives largely listed as inhibitors
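Readout is luminescence from an integrated firefly luciferase in P. falciparum. Red cells, 2% hematocrit and 0.05% parasitemia final, were cultured with compound through two parasite generations (96 hours) at 37 C, 5% CO2.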
HCV inhibitor – inhibitors of hepatitis C virus infection | Huh7.5.1 HCVcc-Cre infection, luciferase reporter, 44 h | Potency, µM (highest dose often 41.8 µM), hits mostly inhibitors | actives 3.4% (n = 340,000)
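Whole-lifecycle infectious HCVcc-Cre system; cells 1,000/well, compound then virus (~0.5 moi) added 4 h after plating, 44 h culture. Luciferase read 15 sec following 15 min substrate incubation, room temp.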
Pf growth 48h – inhibits P. falciparum growth in the first generation, 48 h; actives 5.9% (n = 310,000); Potency, µM (series often up to 28.7 µM), most hits filed as inhibitors; P. falciparum luciferase growth in erythrocytes, 48 h
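Luciferase-expressing parasites in RBCs, 2% Hct / 0.1% parasitemia final; RPMI 1640 + 0.5% Albumax; 37 C, 5% CO2, one generation; luminescence read-out, lower signal = inhibition.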
Of the large screens only hits and unclear results are named; the others gave an inactive call. An excerpt weighted towards active compounds, which were near 12% of everything screened. Unless noted, calls follow the shape of the dose curve; as a rule, active = well fitted curve in the direction sought with a large enough effect; inconclusive = small, poorly fitted or top-dose-only effect, or another doubt; inactive = no such curve, though single readings can be large; an effect the other way counts as inactive or inconclusive.

Cc1cc(Br)c(NC(=O)CN2C(=O)NC3(CCOc4ccccc43)C2=O)c(Br)c1 (centres undefined)	none (no result: NS1 function inh, SARS PLpro yeast, Pf growth 96h, HCV inhibitor, Pf growth 48h)
O=C(C[C@@H]1NS(=O)(=O)OC2CCCCC21)c1ccccc1 (some centres undefined)	HCV inhibitor 0.28µM
Cc1ccc(Nc2nc(Cl)nc(N(C)C#N)n2)cc1	Pf growth 96h 7.38µM, HCV inhibitor inconclusive
Cc1ccc(NC(=O)/C(C#N)=C/c2ccc(C)s2)c(C)c1	none (no result: Pf growth 48h)
Cc1cc(C(F)(F)F)n(-c2ccc(N)cc2)n1	none (no result: NS1 function inh)
CNc1nc(NC)c2cn[nH]c2n1	none (no result: NS1 function inh, SARS PLpro yeast, Pf growth 96h, Pf growth 48h)
CC(C)CCn1cnc2c1c(=O)n(C)c(=O)n2C	none
Cc1cc(C)cc(NC(=S)NCC2CCN(C(C)c3ccccc3)C2)c1 (centres undefined)	Pf growth 96h 5.22µM, Pf growth 48h inconclusive (no result: NS1 function inh)
O=C(N/N=C/c1ccc(O)cc1)Nc1cccc2nsnc12	HCV inhibitor inconclusive
COC(=O)Cc1c(O)ccn(Cc2ccc3c(c2)OCO3)c1=O	Pf growth 96h inconclusive
Cc1nc2cc(NC(=O)c3ccc(Br)s3)ccc2s1	HCV inhibitor 11.2µM
O=C1c2ccccc2C(Nc2ccc(S(=O)(=O)N3CCOCC3)cc2)N1Cc1ccco1 (centres undefined)	Pf growth 96h 8.28µM (no result: Pf growth 48h)
CCCOC1CCCN(C(=O)CCc2nnc(-c3ccc4c(c3)OCO4)o2)C1 (centres undefined)	Pf growth 96h 13.1µM
CC(C)NC(=O)C(C)Oc1ccc(S(=O)(=O)NCc2ccc3c(c2)OCO3)cc1 (centres undefined)	Pf growth 48h inconclusive
CC(=O)C1=NN(c2ccc(Cl)cc2)C(c2ccc3c(c2)OCO3)N(C(C)=O)N1C (centres undefined)	Pf growth 96h 12µM, HCV inhibitor inconclusive, Pf growth 48h 12µM
CCOc1ccc(N(CC(=O)Nc2nccs2)S(=O)(=O)c2c(C)[nH]c(=O)[nH]c2=O)cc1	Pf growth 96h inconclusive (no result: NS1 function inh)
O=S(=O)(Cc1ccccc1)NCCc1cccc(Cl)c1	Pf growth 96h 3.3µM
CC(C)C(c1nnnn1Cc1ccc(F)cc1)N1CCN(C(=O)c2ccco2)CC1 (centres undefined)	Pf growth 96h 13µM, Pf growth 48h inconclusive
O=C1C=C(c2cnc3ccccc3c2)C[C@@H](c2ccc3c(c2)OCO3)C1	none (no result: NS1 function inh)
CCOc1c(Br)cc(CNc2ccc3c(c2)OCCO3)cc1OC	AMA1 RON2 block inconclusive, Pf growth 96h 0.83µM, HCV inhibitor inconclusive (no result: Pf growth 48h)
COC(=O)c1ccsc1NC(=O)CN1CCN(c2ncccn2)CC1	Pf growth 48h 11.7µM
CN(C)c1nc(NCc2ccccc2)nc(N/N=C/c2ccc(Cl)cc2Cl)n1	Pf growth 96h 9.3µM, Pf growth 48h inconclusive
CC(C)N(C(=O)[C@H]1CC(CC(=O)NCc2cccc(C(F)(F)F)c2)C(=O)N2CCc3c([nH]c4ccccc34)[C@]12C)C(C)C (some centres undefined)	HCV inhibitor 10µM (no result: NS1 function inh, Pf growth 96h, Pf growth 48h)
Cc1ccc(NC(=O)c2cc(-c3ccccc3)nn2-c2ccccc2)cc1	Pf growth 96h 10.4µM, HCV inhibitor inconclusive
CCOc1ccc(Nc2nc3cc(S(=O)(=O)CC)ccc3o2)cc1	Pf growth 96h 13µM
O=C(c1cc(-c2ccc(Br)cc2)nc2ccccc12)N1CCC1	Pf growth 96h 4.1µM, HCV inhibitor inconclusive, Pf growth 48h 3.3µM (no result: NS1 function inh)
Cc1cccc(C)c1NC(=O)CN(C)C(=O)c1ccc(-c2cccc(C(F)(F)F)c2)o1	Pf growth 96h inconclusive, HCV inhibitor inconclusive, Pf growth 48h 12µM (no result: NS1 function inh)
COCCN(C(=O)CSc1n[nH]c(-c2ccccc2)n1)c1c(N)n(CC(C)C)c(=O)[nH]c1=O	none (no result: NS1 function inh)
O=C(NCC1CCCCC1)c1cc2ccccc2cc1O	Pf growth 96h 1.7µM, HCV inhibitor 13µM, Pf growth 48h 1.3µM
COc1ccc(CCNC(=O)C2CCN(Cc3nc(-c4cccc(Cl)c4)oc3C)CC2)cc1OC	Pf growth 96h inconclusive, HCV inhibitor inconclusive, Pf growth 48h inconclusive
CN(C)Cc1csc(Nc2ccc(C(F)(F)F)cn2)n1	none (no result: NS1 function inh, SARS PLpro yeast, Pf growth 96h, HCV inhibitor, Pf growth 48h)
Cn1nc(N)c2ncc(-c3ccc(Cl)cc3)nc21	none (no result: NS1 function inh, SARS PLpro yeast, Pf growth 96h, HCV inhibitor, Pf growth 48h)
CCOC(=O)c1c(C)[nH]c(C(=O)COC(=O)c2c(CC)noc2C)c1C	Pf growth 96h inconclusive, HCV inhibitor 14µM, Pf growth 48h inconclusive (no result: NS1 function inh)
O=C(C1=NNC2C(=O)N(c3ccccc3)C(=O)C12)c1nc(Cl)ccc1Cl (centres undefined)	none
COc1ccc(OC)c(NC(=O)CSc2nnc(-c3ccco3)n2-c2ccc(C(=O)O)cc2)c1	Pf growth 96h 0.41µM, Pf growth 48h 4.7µM
CC1CC(C)CN(S(=O)(=O)c2ccc(NC(=O)[C@@H]3CCCN3C(=O)c3cccs3)cc2)C1 (some centres undefined)	Pf growth 96h inconclusive, HCV inhibitor inconclusive, Pf growth 48h 12µM (no result: NS1 function inh)
COCCn1c(N)c(N(Cc2ccccc2)C(=O)CSCC(=O)Nc2ccc(OC)cc2)c(=O)[nH]c1=O	HCV inhibitor inconclusive (no result: NS1 function inh)
Cc1ccc(OCCn2cnc3c2c(=O)n(C)c(=O)n3C)cc1	HCV inhibitor 3.5µM
COc1cccc(-c2cc(C(F)(F)F)nc(-n3cc(C)cn3)n2)c1	HCV inhibitor 10µM, Pf growth 48h inconclusive (no result: NS1 function inh)
C=CCNC(=O)c1ccc(NC(=O)CC2SC(N3CCCC3)=NC2=O)cc1 (centres undefined)	none (no result: NS1 function inh)
CCc1nc2ccc(C(=O)Nc3cc(-c4ccccc4)ccc3OC)cn2c1N(C=O)CCC(C)C	none (no result: NS1 function inh, SARS PLpro yeast, Pf growth 96h, HCV inhibitor, Pf growth 48h)
O=C(Nc1nnc(CSCc2ccccc2F)s1)c1cccc([N+](=O)[O-])c1	Pf growth 96h 13µM
CCC1CCCCN1S(=O)(=O)c1ccc2c(c1)CCN2C(=O)C1CCC1 (centres undefined)	HCV inhibitor inconclusive, Pf growth 48h 9.28µM (no result: Pf growth 96h)
COc1cc2c(C(=O)N3CCN(c4ccccc4F)CC3)cn(C)c(=O)c2cc1OC	Pf growth 96h inconclusive, Pf growth 48h inconclusive (no result: NS1 function inh)
COCCCn1c(=O)c2ccccc2n(CC(=O)N2CCCc3ccccc32)c1=O	Pf growth 48h inconclusive
Cc1cc(-c2ccc(C)c(S(=O)(=O)NCCN3CCC(C)CC3)c2)on1	Pf growth 96h inconclusive, HCV inhibitor inconclusive, Pf growth 48h inconclusive
CCOc1cc(N2CCOCC2)c(OCC)cc1NC(=O)c1ccccc1C	Pf growth 48h inconclusive
CCOC(=O)c1c(-c2ccc(OC)cc2)oc2c1C(OC(C)=O)CCC2 (centres undefined)	none (no result: NS1 function inh, SARS PLpro yeast, Pf growth 96h, HCV inhibitor, Pf growth 48h)
Fc1cccc(Cl)c1-c1nnc2ccc3ccccc3n12	HCV inhibitor 10µM (no result: NS1 function inh)
COc1cc2ccc(C(=O)O)cc2cc1OC	none (no result: NS1 function inh, SARS PLpro yeast, Pf growth 96h, HCV inhibitor, Pf growth 48h)
O=C(Nc1ccc(F)c(Cl)c1)c1ccc2sc([C@H]3C[C@H](O)[C@@H](CO)O3)nc2c1	none (no result: NS1 function inh, SARS PLpro yeast, Pf growth 96h, HCV inhibitor, Pf growth 48h)
CC(C)(C)C(C(=O)n1cccc1C#N)c1ccccc1 (centres undefined)	none (no result: NS1 function inh)
NC1=C(Br)C(=O)c2ccccc2C1=O	Pf growth 96h 1.04µM, HCV inhibitor inconclusive, Pf growth 48h 2.62µM
